Source: PubChem
ALDH1A1 inh = inhibitors of human aldehyde dehydrogenase 1A1 | Purified ALDH1A1, NADH fluorescence, propionaldehyde substrate | P00352 | hit rate 7.3% among 220,000 | Potency, µM (titrated, usually from 75.3 µM), for the others: top-dose activity, negative = inhibition, actives largely listed as inhibitors | AID 1030;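 note: potency is the fitted concentration of half-maximal effect; plate controls were no enzyme wells and a reference inhibitor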
PNC inhibitor = inhibitors of perinucleolar compartment assembly; PC3M PTB-GFP, PNC prevalence imaging, 16 h; stronger effect = lower value; activity change (PNC), negative = inhibition, % at 10 µM; hit rate 3.1% among 140,000; AID 2417;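 active = readout at or below -70, meaning at least 70% loss of cells showing the perinucleolar compartment, a nuclear body marking cancer cells; inconclusive = readout between -30 and a set limit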;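 note: plate controls were DMSO wells for no effect and camptothecin positive control wells for full effect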
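Compounds are pinned in duplicate onto adhered PC3M cells stably expressing GFP-tagged PTB and incubated 16 h at 37 C. Cells are then fixed, nuclei stained with Hoechst, and PNC-positive cells counted.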
HPGD block = inhibitors of human 15-hydroxyprostaglandin dehydrogenase (HPGD); P15428; purified HPGD, NADH fluorescence kinetic, PGE2 substrate; Potency, µM, without a hit: at the top dose activity change, negative = inhibition, actives largely listed as inhibitors; hit rate 4.3% among 150,000; AID 894; note: potency is the fitted concentration of half-maximal effect
Target sequence (P15428 whole entry, looked up): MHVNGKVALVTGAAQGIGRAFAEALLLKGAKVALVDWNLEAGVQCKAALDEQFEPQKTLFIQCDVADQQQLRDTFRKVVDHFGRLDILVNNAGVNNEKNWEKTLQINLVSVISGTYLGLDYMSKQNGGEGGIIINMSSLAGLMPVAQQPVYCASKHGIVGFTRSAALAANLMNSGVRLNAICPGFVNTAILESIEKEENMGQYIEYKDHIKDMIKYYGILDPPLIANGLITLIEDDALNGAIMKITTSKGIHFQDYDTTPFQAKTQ
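NADH formation kinetics: reaction with 30 uM PGE2 and 1 mM NAD+ (final), 20 nM enzyme, Tris-HCl pH 8 with Tween 20, after 15 min compound preincubation at room temperature. Fluorescence change, last versus first of five reads.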
JMJD2E inh = inhibitors of human JMJD2E histone demethylase | Potency, µM (series often up to 57.1 µM), for inactives: at the top dose activity change, negative = inhibition, actives largely listed as inhibitors | B2RXH2 | hit rate 1.6% among 230,000 | JMJD2E catalytic domain, FDH-coupled NADH fluorescence (FDH is formaldehyde dehydrogenase);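 note: potency is the fitted concentration of half-maximal effect; 0% = wells with enzyme and -100% = buffer wells without enzyme; nearly all actives have a fitted effect of over 50% in size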
Target sequence (B2RXH2 1-337 limits assumed): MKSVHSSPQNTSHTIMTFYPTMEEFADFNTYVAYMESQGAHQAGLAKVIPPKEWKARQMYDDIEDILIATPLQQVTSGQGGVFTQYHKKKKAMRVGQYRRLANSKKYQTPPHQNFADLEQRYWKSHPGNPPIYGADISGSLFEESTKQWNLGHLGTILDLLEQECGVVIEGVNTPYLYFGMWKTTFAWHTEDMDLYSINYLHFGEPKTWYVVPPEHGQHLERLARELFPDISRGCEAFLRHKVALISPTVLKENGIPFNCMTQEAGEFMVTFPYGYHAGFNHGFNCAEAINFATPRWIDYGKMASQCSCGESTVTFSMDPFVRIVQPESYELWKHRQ
* hit, by the source's call; ? = inconclusive; / = no result shown; [ ] = dose if it differs, or a comment. An excerpt weighted towards active compounds, which were near 11% of everything screened. Unless noted, calls come from the whole dose curve; as a rule, active = well fitted inhibition curve with a large enough effect (not every such curve was filed as active); inconclusive = small, poorly fitted or top-dose-only effect, or another doubt; inactive = no such curve, though single readings can be large or run the other way. Unless noted, % is set by controls: 0 for no effect and ±100 for the full control effect.

SMILES	ALDH1A1 inh	PNC inhibitor	HPGD block	JMJD2E inh
O=C(NNC(=O)c1ccc(Cl)cc1Cl)c1ccncc1	4.9%	?	-0.4%	7.6%
COc1ccc(-c2c(C#N)sc(C(N)=O)c2-c2ccc(OC)cc2)cc1	2µM*	/	/	-4.6%
CCC(CC)C(=O)Oc1c(Sc2ccccc2[N+](=O)[O-])c(C)nn1C(C)(C)C	2.24µM*	?	-24.9%	-2.8%
CCOc1ccc(C(C)=O)cc1CN1C(=O)C(=O)N(CC)C1=O	-4.9%	/	/	7.1%
CC(=O)N1CCc2cc(C(=O)CN3CCC(C)CC3)ccc21	20µM*	11.7	?	-5.9%
O=C(COC(=O)CCc1ccc(S(=O)(=O)N2CCOCC2)cc1)NCc1ccccc1	4.6%	/	/	-4.9%
CCc1cccc(C)c1NC(=O)c1cccc(N(C)C)c1	?	-26.4	14.1µM*	?
CCOc1cc(CN2CCN(c3ccc(C(C)=O)cc3)CC2)ccc1OC	17.8µM*	-24.7	-9.4%	-112.8%
COc1ccc(S(=O)(=O)Nc2cc(C(=O)NC(C)C)ccc2N2CCOCC2)cc1	0.794µM*	-5.1	-23.9%	0.1%
O=C(CSc1ncnc2sc3c(c12)CCCCC3)NCc1ccco1	8.91µM*	?	10µM*	?
Cc1ccc(Nc2nc(-c3sc(NC(=O)c4cccc(Cl)c4)nc3C)cs2)cc1	15.8µM*	-13.9	-21.0%	-5.9%
C/C(CCc1oc2ccc(Br)cc2c1-c1ccc(C)o1)=N/O	?	55.5	20µM*	-4.4%
COc1nccc(C(F)(F)F)c1C(=O)NC(=O)Nc1ccccc1	6.9%	/	/	4.2%
CCOC(=S)NC(=O)c1sc2ccccc2c1Cl	0.355µM*	-108.8*	-25.2%	-8.6%
CCOc1ccc(C2C(C#N)=C(N)SC(N)=C2C#N)cc1OC	?	?	25.1µM*	?
CC(C)(C)C(=O)CC1(O)C(=O)N(Cc2ccccc2)c2ccccc21 (centres undefined)	7.08µM*	-13.4	0.9%	3.7%
Cn1c(=O)c2c(nc(Cc3ccc(N)cc3)n2C)n(C)c1=O	4.1%	/	/	-5.0%
CC1=C(C(=O)OC(C)C)[C@@H](c2ccc(C)o2)NC(=O)N1	-8.3%	-26.3	-13.1%	9.0%
CCCc1cc(=O)[nH]c(SCc2ccccc2Cl)n1	9.3%	18.3	14.1µM*	11.1%
COc1ccc(CNC(=O)C2CCC(CNc3nc(=S)[nH]c4ccccc34)CC2)cc1 (centres undefined)	0.5%	/	/	-3.5%
CCNC(=O)C(C)Oc1ccc(Cl)cc1Cl (centres undefined)	-13.1%	/	/	-1.3%
CCCCNC(=O)N1CCN(c2ccccc2OC)CC1	2.2%	/	/	-1.6%
COc1ccc(C(=O)NNC(=S)NC2CCCCC2)cc1OC	10.6%	2.8	-5.3%	0.1%
CC(=O)NN1C(=O)/C(=C/c2ccc(C(C)C)cc2)SC1=S	3.98µM*	?	-29.8%	-5.2%
COc1ccc(OC)c(-n2c(-c3cc(-c4ccco4)[nH]n3)n[nH]c2=S)c1	3.1%	/	/	-10.5%
SMILES	ALDH1A1 inh	PNC inhibitor	HPGD block	JMJD2E inh
CC(=O)c1cc(C(=O)Nc2ccccc2C(=O)O)oc1C	0.708µM*	-9.3	?	1.3%
COc1ccc(CCNC(=O)Cn2c(=O)n(-c3cc(F)ccc3F)c(=O)c3sccc32)cc1OC	1µM*	/	/	-2.5%
CC(=O)N[C@@H]1C(O)OC(CO)C(O)C1O (some centres undefined)	4.5%	/	-13.3%	9.8%
CCOC(=O)N1CCN(C(=O)c2cc3c(=O)n(C)c4ccccc4c3n2C)CC1	2.1%	28.9	-5.1%	3.2%
CCCN(CCC)C(=O)Nc1cc(Cl)ccc1OC	/	/	/	-6.5%
COc1ccccc1NC(=S)NC(=O)CCCOc1ccc(Cl)cc1Cl	11.2µM*	39.8	-18.3%	-1.5%
C=CCC1(NC(C)c2ccccc2)CCCCC1 (centres undefined)	8.5%	-113.3*	-7.1%	6.1%
O=C(O)c1cccc(-c2ccc(/C=N/NC(=O)c3cccnc3)o2)c1	?	-83.4*	?	9.2%
CCc1ccc(NS(=O)(=O)c2ccc3[nH]cc(C(=O)N4CCCCC4)c(=O)c3c2)cc1	?	?	?	7.4%
O=C(c1ccco1)N1N=C(c2ccccc2)CC1c1ccc2nccnc2c1 (centres undefined)	/	/	/	-0.2%
c1ccc(CCNc2ncnc3c2cnn3-c2ccccc2)cc1	?	17.8	15.8µM*	-26.8%
N#CCCCSc1nnnn1-c1cc(C(F)(F)F)cc(C(F)(F)F)c1	-2.1%	/	-0.4%	?
CN(CC(=O)Nc1ccc(Cl)cc1)CC(=O)Nc1ccc(C(N)=O)cc1	31.6µM*	/	/	-28.1%
CCOC(=O)C1(Cc2ccc(Cl)cc2)CCN(C(=O)c2sc(C)nc2C)CC1	35.5µM*	/	/	5.1%
O=S(=O)(c1ccc(-c2csc(-c3cccnc3)n2)cc1)N1CCCCC1	?	-23.1	28.2µM*	?
COc1ccccc1CCc1nnc(CCC(=O)NC(C)Cc2cccs2)o1 (centres undefined)	8.2%	/	/	9.2%
NC(=O)CSc1nc2scc(-c3ccco3)c2c(=O)n1-c1ccccc1	3.55µM*	-27.5	-14.6%	?
[N-]=C=C1C(=S)NC(=O)[C@H]([n+]2ccccc2)[C@H]1c1ccc(Cl)cc1	14.1µM*	/	/	?
O=C(NCc1cccs1)C(=O)NCC1OCCCN1S(=O)(=O)c1ccccc1 (centres undefined)	-0.8%	-90.5*	-4.3%	-2.8%
C[C@H]1CCCC2(CC[N+](C)(CCC[N+](C)(C)C)CC2)C1 (some centres undefined)	3.8%[13.5 µM]	/	-6.1%	/
C=CC(=O)OCCCC	5.0%	/	?	/
Cc1ccc(C2NC(=O)NC(O)(C(F)(F)F)C2C(=O)c2ccccc2)o1 (centres undefined)	8.91µM*	-26.4	-9.2%	5.3%
Cc1ccc(/C=C2\NC(=S)NC2=O)cc1[N+](=O)[O-]	-9.7%	/	/	11.6%
Cc1cc(C)cc(N=Cc2[nH]c3ccc(Br)c(Cl)c3c2O)c1	7.94µM*	-28.4	?	1.5%
CC1CCCCC1NC(=O)c1ccc(CSc2nc3ccncc3[nH]2)cc1 (centres undefined)	?	27.2	?	1.8%
SMILES	ALDH1A1 inh	PNC inhibitor	HPGD block	JMJD2E inh
Cn1c(SCC(=O)c2cc3ccccc3o2)nnc1-c1ccccc1	28.2µM*	-11.1	?	-3.1%
Cc1ccccc1OCC(=O)N/N=C/c1sc(=O)n(Cc2cccc(C(=O)O)c2)c1Cl	/	/	/	-6.9%
CC(=O)c1ccc(NC(=S)Nc2cccc3cnccc23)cc1	/	/	/	17.8µM*
CCCn1cnc2c(c1=O)c1nc3ccccc3nc1n2Cc1ccccc1OC	3.98µM*	?	?	4.1%
CC(C)C[C@H](N)c1nnc(S(=O)(=O)Cc2ccc(F)cc2)o1	1.58µM*	-13.1	25.1µM*	0.2%
O=C(Cc1ccccc1)NCC1CCCO1 (centres undefined)	4.0%	34.7	-27.4%	-8.8%
COc1cccc(/C=N/Nc2nc(Nc3ccccc3)nc(-n3nc(C)cc3C)n2)c1O	6.0%	14.1	-14.4%	20µM*
